In all, about 1,200 compounds went through this assay and about 970 (81%) were called active. The rule behind the calls is not given here. The set was probably picked from earlier hits. Only a sample is shown. Potency and affinity values are given separately. Non-standard residues stand in square brackets, D forms with d. Residues, ends and D or L forms follow the SMILES beside them. *: point of attachment. Ac5c = NC1(C(=O)O)CCCC1; Cbz = O=C(OCc1ccccc1)*
Biological target: Transforming acidic coiled-coil-containing protein 3 (Homo sapiens) (UniProt Q9Y6A5)
Assay: inhibition of ARNT PAS-B/TACC3 complex formation – biochemical, AlphaScreen, cherry-picked samples, confirmation (AID 651703);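 note: TACC3 partner is the GST-tagged E629A mutant dimer; hits lower the signal meaning they disrupt ARNT binding to TACC3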
Settings: AlphaScreen His-ARNT PAS-B / GST-TACC3 binding, luminescence; series mostly up to 68 µM; activity change, negative = inhibition: at the top concentration

Activity change, negative = inhibition, inactive:
COc1ccc(-c2nc(CN3CCC(C(=O)NC4CCCc5ccccc54)CC3)c(C)o2)cc1OC (stereo not drawn) -10.4%
O=C(C[C@@H]1CC[C@H](NC(=O)CN2CCOCC2)[C@H](CO)O1)NCCc1ccncc1 -4.91%
CN(C)S(=O)(=O)N1CCN(S(=O)(=O)c2ccc(F)cc2)CC1 -10.6%
Cc1nnc(NC(=O)CSc2nnc(CNC(=O)c3ccc(F)cc3)o2)s1 -20.2%
COc1ccc2cc1Oc1ccc(cc1)C[C@H]1c3cc(c(OC)cc3CCN1C)Oc1c(OC)c(OC)cc3c1[C@@H](C2)N(C)CC3 -30.8%
CCC(C(=O)Nc1ncn[nH]1)(C(F)(F)F)C(F)(F)F -1.07%
CC(=O)c1cccc(NC(=O)N2CCCC2C(=O)NCc2ccccc2)c1 (stereo not drawn) 1%
COc1ccc(/C(C)=N\NC(=O)CSc2nnc(C)s2)cc1 -24.7%
O=C(NCC1CC1)c1cc(-c2ccccc2)on1 4.25%
NS(=O)(=O)c1ccc(CCNC(=O)c2ccc3c(c2)OCO3)cc1 -4.8%
O=C(NCCCO)c1cc(-c2ccccc2)on1 -4%
Oc1c(Br)cccc1/C=N/c1ncn[nH]1 -15.4%
Cn1c(=NC(=O)c2cnccn2)sc2ccccc21 -0.733%
O=C1NC[C@H](c2ccccc2)OC(=O)[C@H](Cc2ccc(F)cc2)CC/C=C/C[C@@H]1CC(=O)N(CCO)Cc1ccccc1 -25.4%
COc1ccc(Nc2nc(N)nc(CN3CCOCC3)n2)cc1 -9.11%
Fc1ccc(/C=N/Nc2ncnc3nc[nH]c23)cc1F -4.51%
CCn1c(Cc2ccccc2)nnc1SCC(=O)Nc1ccc(N)cc1 -17.3%
COCCNC(=O)Cn1cc(C(=O)c2cccs2)c2ccccc21 -0.504%
C[C@H]1CCCCO[C@H](CN(C)C(=O)Nc2ccc(F)cc2)[C@@H](C)CN([C@@H](C)CO)C(=O)c2cc(NS(=O)(=O)c3ccc(Cl)cc3)ccc2O1 -35.2%
CC(OC(=O)Cc1c(F)cccc1Cl)C(=O)NC1(C#N)CCCCC1 (stereo not drawn) -14.1%
Nc1ccc(C(=O)Nc2ccc3c(O)cc(S(=O)(=O)O)cc3c2)cc1 -23.1%
Cc1cc2c(NC(=O)CC(C)(C)CC(=O)O)cccc2nn1 -25.8%
O=C(O)c1ccc(Br)c(S(=O)(=O)N2CCCC2)c1 11.2%
CCN1CCN(c2ccc(NC(=O)c3cccc(S(=O)(=O)N4CCCC4)c3)cc2)CC1 -4.91%
COc1cc(/C=N/NC(=O)CCN2CCN(c3ccccc3)CC2)cc(OC)c1OC -13.7%
O=C(Nc1cn2ccccc2n1)c1cc(-c2ccccc2)on1 -9.05%
COC(=O)c1[nH]c2ccc(C)cc2c1NC(=O)c1ccccc1[N+](=O)[O-] -4.8%
CC(NC(=O)COC(=O)c1ccc([N+](=O)[O-])o1)c1ccccc1 (stereo not drawn) -13.2%
O=C(NC1CCc2ccccc2C1)c1cc(-c2ccccc2)on1 (stereo not drawn) -1.94%
Cc1ccccc1Oc1nc(-c2ccccn2)nc2ccccc12 -33%
CCOC(=O)CC(NC(=O)Cc1ccc(F)cc1)c1ccccc1Cl (stereo not drawn) -4.53%
COc1cc(C2Nc3ccccc3C(=O)N2NS(C)(=O)=O)c([N+](=O)[O-])cc1OC (stereo not drawn) -16.7%
NC1=NN=C(N2N=C(c3ccccc3)CC2(O)C(F)(F)F)n2ncnc2C1 (stereo not drawn) -18.7%
O=C1C=C(O)c2cccc(O)c2C1=O -12%
CCc1c(C)sc(NC(=O)C2CC(c3c(F)cccc3Cl)=NO2)c1C#N (stereo not drawn) -1.98%
CC[C@]1(O)CC2CN(CCc3c([nH]c4ccccc34)[C@@](C(=O)OC)(c3cc4c(cc3OC)N(C=O)[C@H]3[C@@](O)(C(=O)OC)[C@H](OC(C)=O)[C@]5(CC)C=CCN6CC[C@]43[C@@H]65)C2)C1 (stereo partly drawn) -12%
COc1ccccc1C(=O)Nc1ccccc1N1CCCCC1 3.51%
O=C(C[C@H]1C=C[C@@H](NC(=O)Nc2ccccc2)[C@@H](CO)O1)NCc1ccccn1 -11.4%
Cc1ccc(N(C)S(=O)(=O)c2cccc(C(=O)Oc3ccc4c(C)cc(=O)oc4c3)c2)cc1 -27%
Cc1ccc(S(=O)(=O)Cn2nnnc2C(c2ccccc2)N2CCN(c3ccccc3)CC2)cc1 (stereo not drawn) -34.1%
O=C(NC1Cc2ccccc2C1)[C@H]1N[C@H]2c3cccc(=O)n3C[C@H]2[C@@H]1CO -6.83%
Cc1[nH]n(-c2ccccc2)c(=O)c1C(c1ccc(C(=O)O)cc1)c1c(C)[nH]n(-c2ccccc2)c1=O -26.7%
Cc1[nH]n(-c2ccccc2)c(=O)c1C(c1ccc(O)c([N+](=O)[O-])c1)c1c(C)[nH]n(-c2ccccc2)c1=O -19.9%
COc1ccc(CCNC(=O)C23CCC(C)(C(=O)C2Br)C3(C)C)cc1OC (stereo not drawn) -15.7%
Cn1c(CCNC(=O)c2ccc(Cl)c(Cl)c2)nnc1SCc1ccc(Cl)c(Cl)c1 -11.5%
O=C(c1cc(-c2ccccc2)on1)N1CCN(c2ccncc2)CC1 -2.62%
O=C(C1=C(O)C(=O)N(Cc2ccccc2)C1c1ccncc1)c1ccco1 (stereo not drawn) -32.6%
COc1cc(Cc2nccc3cc(OC)c(OC)cc23)c(S(=O)(=O)O)cc1OC -0.945%
CC=Cc1ccc2n(c1=O)C[C@H]1[C@H](CO)[C@@H](C(=O)NC3CCC3)[C@@H]2N1S(=O)(=O)c1cn(C)cn1 (mixture of isomers) -1.42%
Cc1cc(C)c(C(N)=O)c(Nc2cccc3ccccc23)n1 -15.8%
COc1ccc(Nc2nnc(-c3ccc(C(N)=O)cc3)c3ccccc23)cc1 -7.69%
C[C@@H]1CN([C@@H](C)CO)C(=O)c2cc(NS(=O)(=O)c3cccs3)ccc2O[C@H]1CN(C)CC1CCCCC1 -0.808%
COc1ccc(-c2cnc3c(c2)C(=O)N([C@@H](C)CO)C[C@@H](C)[C@@H](CN(C)Cc2cccnc2)O3)cc1 -6.34%
C/C(=C\C(=O)c1ccccc1)Nc1ccc(N2CCOCC2)cc1 -30.2%
Cc1ccc(S(=O)(=O)n2nc(C)c(C#N)c2N)cc1 4.8%
CCCc1nnc(NS(=O)(=O)c2ccc(C)cc2)o1 -0.661%
COC(=O)c1c(N)n(-c2ccc(NC(C)=O)cc2)c2nc3ccccc3nc12 -49%
CC(C)C#Cc1ccc2c(c1)O[C@@H](CN(C)C(=O)CN(C)C)[C@@H](C)CN([C@@H](C)CO)S2(=O)=O -9.31%
COc1ccc(NC(=O)Nc2ccc3c(c2)C(=O)N([C@H](C)CO)C[C@@H](C)[C@@H](CN(C)C(=O)CCC(F)(F)F)OCCCC[C@H](C)O3)cc1 -17.6%
CC(C)NC(=O)Nc1ccc2c(c1)C(=O)N([C@H](C)CO)C[C@H](C)[C@@H](CN(C)C(=O)Cc1ccccc1)OCCCC[C@H](C)O2 -10.9%
C[C@@H]1CCCCO[C@H](CN(C)Cc2ccncc2)[C@H](C)CN([C@H](C)CO)C(=O)c2cc(NC(=O)C3CCCCC3)ccc2O1 -9.09%
CC(C)NC(=O)N(C)C[C@H]1OCCCC[C@H](C)Oc2ccc(NC(=O)Nc3ccccc3)cc2C(=O)N([C@H](C)CO)C[C@@H]1C -11.9%
CN(C)C(=O)c1cccc(-c2ccc3c(c2)[C@@H]2[C@@H](CCN2C(=O)c2cccnc2)[C@@H](CO)N3)c1 -11.2%
O=C(C[C@H]1C=C[C@H](NS(=O)(=O)c2ccc(F)cc2)[C@H](CO)O1)N1CCN(c2ccccc2)CC1 -5.74%
C[C@H](CO)N1C[C@H](C)[C@@H](CN(C)Cc2ccccn2)Oc2ncc(C#CC3(O)CCCC3)cc2C1=O -21.8%
COc1ccc(OC)c(-n2nnnc2SCC(=O)Nc2ccccc2OC)c1 -24.6%
CC(=O)N(C)C1=C(O)c2ccccc2C(=O)C1=O 3.26%
O=C(Nc1ccc2c(c1)OCO2)c1ccc2c(c1)OCO2 -25.8%
CN(C)CCNC(=O)c1cc(-c2ccccc2)on1 -1.32%
COc1ccc(OC)c2nc3c(C(=O)NCCN(C)C)cccc3nc12 -2.27%
CCn1cc(/C=C2/SC(=S)NC2=O)c(C)n1 -2.57%
Nc1ccc2nn(-c3ccc(F)cc3)nc2c1 -35.2%
Cc1ccc(CNC(=O)c2cc(-c3ccccc3)on2)cc1 4.88%
COc1ccc(C2=C(C)CC(C)(C)NC2=O)cc1OC -25.1%
O=c1ccc(-c2ccc(S(=O)(=O)Nc3ccc(F)cc3)s2)n[nH]1 -18.8%
O=C(Nc1ncc2ccccc2n1)c1cc(-c2ccccc2)on1 -0.281%
Cn1c(NC(=O)c2cc(-c3ccccc3)on2)nc2ccccc21 -9.11%
CCCCNC(=O)c1cc(-c2ccccc2)on1 1.77%
O=C(NCCN1CCCCC1)c1cc(-c2ccccc2)on1 4.24%
O=C(NCc1ccccc1)c1cc(-c2ccccc2)on1 2.2%
O=c1c(C=NCCCn2ccnc2)c(-c2ccccc2)[nH]n1-c1nc2ccccc2s1 -25.4%
Cc1[nH][nH]c(=O)c1C(c1ccc(Cl)cc1)c1c(C)[nH][nH]c1=O 5.36%
Cc1[nH][nH]c(=O)c1C(c1ccc(O)c(Br)c1)c1c(C)[nH][nH]c1=O -7.14%
Cc1[nH][nH]c(=O)c1C(c1ccc(Br)cc1)c1c(C)[nH][nH]c1=O -17.9%
O=C(C[C@@H]1CC[C@H](NC(=O)Nc2cc(F)ccc2F)[C@@H](CO)O1)Nc1ccc(-c2ccccc2)cc1 -2.09%
COc1cc(C2C(C#N)=C(N)Oc3n[nH]c(C)c32)ccc1OC(=O)c1ccccc1 (stereo not drawn) -16.4%
COC(=O)C1(NC(=O)CNC(=O)OCc2ccccc2)CCCC1 (Cbz-Gly-[Ac5c]-OMe) -7.97%
CCN(CC)CCCNc1nc2ccccc2c2[nH]c3ccc(OC)cc3c12 -7.38%
Cn1c(N)c(C(=O)c2cc(-c3ccccn3)nc3ccccc23)c(=O)[nH]c1=O -17.4%
Cc1c(NC(=O)c2cccnc2C(=O)O)cccc1C(=O)O -3.04%
N#Cc1ccc(CC(=O)c2ccccc2)[nH]c1=O -8.48%
C[C@H](CO)N1C[C@H](C)[C@H](CN(C)Cc2cccnc2)Oc2cc(C#CCN(C)C)ccc2S1(=O)=O -10.9%
C[C@@H]1CN([C@H](C)CO)S(=O)(=O)c2ccc(C#Cc3ccccn3)cc2O[C@@H]1CN(C)C(=O)C1CC1 -9.78%
